This note sets out measurements from PubChem BioAssay (NCI).

The panel holds about 83,000 compounds, 20% with a hit somewhere; the sample as a whole holds those more often.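 Note: values are percent growth. 100 is the growth of untreated cells, values between 100 and 0 indicate rising inhibition; between -100 and 0 indicates cell death.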 Activity calls are given as the source filed them. How the source made its calls: active means growth percent below 10; inactive means the rest.

The experiment concerns MDA-MB-468 breast. Nature of the experiment: NCI-60 one-dose screen, 48 h (100 = growth as untreated, 0 = no growth, -100 = all killed). The note with it: 10 µM unless noted.
On to `COc1ccc(-c2cc(=O)n(-c3nc4ccccc4[nH]3)[nH]2)cc1OC`, for which the growth was 83% (inactive). In the case of `CCOC(=O)CNC(=O)CCCCSc1ncnc2nc[nH]c12` it was 95.4% (inactive).

Regarding `Cn1cc(C(=O)c2nc(-c3c[nH]c4ccc(F)cc34)no2)c2cc(F)ccc21`, the growth was 107% (inactive).

Consider `COC(=O)c1ccc2[nH]c(O)c(C(=Nc3ccc(N(C)C(=O)CN4CCN(C)CC4)cc3)c3ccc(OC)cc3)c2c1`, for which the growth was 64.5% (inactive). Under `O=C(O)c1ccc(CO)o1` stands 103% (inactive); under `Cc1cc2cn3c4ccc(O)cc4[nH]c(=O)c3c2cc1C`, -28.2% (active).

Take `CCCCCCCCCCC[C@@H](C[C@H]1OC(=O)[C@H]1CCCCCC)OC(=O)[C@@H](CC(C)C)NC=O`: the growth was 101% (inactive).

`CC(C)(C)OC(=O)Nc1ccc2c(c1)C(NC(=O)Nc1cccc(C#N)c1)CC(C)(C)O2` (stereo not given): the growth is -5.73% (active). Consider `COc1cc(-c2ccc(-c3ccc(C(=N)N)s3)s2)cc(OC)c1OC`, for which the growth is 23.8% (inactive). Regarding `CC(=O)N1N=C(C2C(=O)N(C)C(=O)N(C)C2=O)CC1c1ccccc1C(=O)O` (stereo not given), the growth is 114% (inactive). Consider `Cc1ccc(N(CC(=O)Nc2ccc(S(=O)(=O)NC3CCN(C)CC3)cc2)S(=O)(=O)c2ccc(Cl)cc2)cc1`, for which the growth is 50.3% (inactive). In the case of `O=C(Nc1cccc(F)c1)Nc1cccc(Cl)c1` it was 90% (inactive). Under `CC(C)(C)OC(=O)N1CCN(CCn2cc(C(F)(F)F)c3c(Cl)ncnc32)CC1` stands 19.4% (inactive). Under `CCOC(=O)C(=Cc1c(-c2ccccc2)[nH]c2ccccc12)C(=O)OCC` stands 12.8% (inactive); under `COc1ccc(-c2n[nH]nc2-c2cc(OC)c3c(c2)OCO3)cc1`, 38.6% (inactive).

With `COc1ccc2c(c1)C(=O)/C(=C/c1ccc([N+](=O)[O-])o1)O2`, the growth is -49.4% (active).

Consider `O=C(c1nc2ccccc2[nH]1)C1C(c2ccc([N+](=O)[O-])cc2)C2CC3CCCCC3N2[C@@]12C(=O)Nc1cc(Cl)ccc12` (stereo not given in full), for which the growth was -1.98% (active). In the case of `O=C(CCc1ccc(O)cc1)N/N=C/c1cc(Br)ccc1O` it was 56.8% (inactive); in that of `Brc1ccccc1Nc1ccc2nnc(-c3ccncc3)n2n1`, 85.3% (inactive). In the case of `CN1CCN(Cc2ccc(NC(=O)c3cccc(C#Cc4c(N)ncc5ccc(F)cc45)c3)cc2C(F)(F)F)CC1` it was -61.7% (active); in that of `CC(=O)Nc1cc2c3c(cccc3c1)-c1ccccc1-2`, 108% (inactive); in that of `Cn1cc(-c2nnc(-c3cn(C)c4ncc(Br)cc34)o2)c2ccccc21`, 39.3% (inactive).

On to `Cc1cnc(C(=O)Nc2nc3ccc(S(=O)(=O)Nc4ccc(C(C)(C)C)cc4)cc3[nH]2)cn1`, for which the growth is -11.4% (active). Regarding `CC(=O)Oc1ccc(C(c2ccc(OC(C)=O)cc2)c2ccccn2)cc1`, the growth is 17.3% (inactive). Regarding `COc1cc(C2CC(c3ccc(C)cc3)=NN2C=O)ccc1Oc1nc2c(c(=O)n(C)c(=O)n2C)n1C` (stereo not given), the growth is 73.8% (inactive). In the case of `CN(C)c1ccc(N=C2C=CC(=O)C=C2)cc1` it was 12.5% (inactive).

Take `S=c1nn[nH]c2ccccc12`: the growth was 117% (inactive). Under `CCCCCCc1nc2nc(Cl)c(Cl)nc2[nH]1` stands 31.1% (inactive); under `O=C(OCc1ccc2c(Cl)cc(Cl)c(O)c2n1)n1cncn1`, 14% (inactive); under `COc1ccc2[nH]c(=O)c(CNc3ccc(Nc4nccc(-c5ccc(Cl)cc5)n4)cc3)cc2c1`, 88% (inactive).

Turning to `CCNc1nc(C(F)(F)F)nc2c1sc(=S)n2-c1ccccc1`, the growth is 81.6% (inactive).

For `C=C1C(=O)O[C@H]2[C@H]1CC/C(COC(=O)NCCc1c[nH]c3ccccc13)=C\CC[C@@]1(C)O[C@@H]21`, the growth was -6.71% (active).

For `COc1cc(/C=C/C(=O)c2ccc(C(F)(F)F)cc2)ccc1Oc1nc(NCCO)nc(N2CCOCC2)n1`, the growth is 85.6% (inactive).

With `COc1ccc(C2=Nc3c(N)ncnc3NC(c3cccc(Nc4ccnc5cc(C(F)(F)F)ccc45)c3)C2)cc1` (stereo not given), the growth was 46.9% (inactive). Regarding `O=C(CC(CC(=O)c1ccccc1)c1ccccc1O)c1ccccc1`, the growth is 100% (inactive). In the case of `O=C(O)CNC1=C(Cl)C(=O)c2ccccc2C1=O` it was 109% (inactive). As to `CCN(CC)CCOc1ccc(Nc2ncc3cc(-c4ccc(O)cc4)c(=O)n(C)c3n2)cc1`, the growth is 44.8% (inactive). As for `C(=N\Nc1nc(N/N=C/c2ccc3c(c2)OCO3)nc(N2CCCCC2)n1)/c1ccc2c(c1)OCO2`, the growth was 81.6% (inactive).

With `COC(=O)[C@]12CC[C@@H](C)[C@H](C)[C@@H]1C1=CC[C@@H]3[C@@]4(C)C[C@@H](OC(C)=O)[C@H](O)[C@@](C)(CO)[C@@H]4[C@H](O)C[C@@]3(C)[C@]1(C)CC2`, the growth was -90.6% (active). Under `O=C(c1ccc(Cl)cc1)N1CCN(c2ccnc3cc(Cl)ccc23)CC1` stands 72.7% (inactive).
